This note sets out measurements from PubChem BioAssay AID651660 (Broad Institute, 2012).

Broadly, the inhibition is the drop in the measured response relative to a control, in per cent.

Molecules are shown by their SMILES. Hit rate of the full screen: of about 1,900 compounds, about 15 (0.8%) were called active. Shown is part of a subset that was picked to be rich in actives. Unmarked numbers belong to inactive results.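 Rule for the calls: active = every replicate shows at least 50% inhibition; inconclusive = mean inhibition at least 50% but some replicate below; inactive = the rest.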

The target in this experiment is DNA repair protein RAD52 homolog (Homo sapiens) (UniProt P43351). Put plainly: RAD52 ssDNA annealing inhibitors, primary screen, biochemical, FRET, single point (AID 651660).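 Note: 0% = median of neutral control wells and 100% = median of positive control wells.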 The settings on record: Recombinant RAD52 ssDNA annealing, FRET fluorescence, 30 min; at 18.7 µM; stronger effect = higher value.
Chain of DNA repair protein RAD52 homolog (Homo sapiens) (P43351 whole entry, looked up): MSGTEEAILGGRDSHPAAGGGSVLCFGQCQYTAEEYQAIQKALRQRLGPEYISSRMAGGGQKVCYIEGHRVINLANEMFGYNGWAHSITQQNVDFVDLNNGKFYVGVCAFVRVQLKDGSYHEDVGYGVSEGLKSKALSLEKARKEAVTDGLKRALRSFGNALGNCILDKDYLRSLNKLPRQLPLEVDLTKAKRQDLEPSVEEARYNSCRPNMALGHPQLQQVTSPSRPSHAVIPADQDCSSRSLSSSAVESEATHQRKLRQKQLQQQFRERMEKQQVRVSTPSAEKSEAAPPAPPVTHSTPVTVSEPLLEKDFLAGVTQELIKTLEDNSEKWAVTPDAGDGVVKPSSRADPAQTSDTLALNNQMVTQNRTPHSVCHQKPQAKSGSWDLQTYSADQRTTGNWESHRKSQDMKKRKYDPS
For `O=C(c1ccc(O)cc1)c1ccc(O)cc1O`, the inhibition is -19.8%.

Take `CCN(CC)CCCNC(=O)C1c2ccccc2Oc2ccccc21`: the inhibition was 4.59%.

As to `Cc1c(NC(=O)c2cccs2)cccc1[N+](=O)[O-]`, the inhibition was 0.122%.

Turning to `O=C(CCCCCCCC(=O)c1ccccc1)c1ccccc1`, the inhibition is 2.66%.

`CN(C)CCCN1c2ccccc2CCc2ccc(Cl)cc21`: the inhibition is 16%.

As for `COC(=O)c1cc(-c2c(C)oc3cc(OC)ccc3c2=O)c(C)o1`, the inhibition is 2.67%.

On to `O=C(CS(=O)(=O)c1ccccc1)c1ccc2c(c1)OCCO2`, for which the inhibition is -0.895%.

As for `O=C1Cc2ccccc2C(c2ccccc2)N1` (configuration not stated), the inhibition is -8.11%.

In the case of `OCCN1CCN(CCCN2c3ccccc3Sc3ccc(C(F)(F)F)cc32)CC1`, the inhibition is 65.2% (active).

On to `CC(=O)OCC#CCSc1nc2ccccc2n1C`, for which the inhibition was -0.59%.

As to `CN1C(=O)C(O)(CC(=O)/C=C/C=C/c2ccccc2)c2ccccc21` (configuration not stated), the inhibition was -13.6%.

Regarding `COc1cc(CO)ccc1OCc1nnnn1-c1ccc(C)cc1`, the inhibition was 5.41%.

On to `CCc1nc2ccccc2c(NC(=O)CN2CC(C)CC(C)C2)c1C` (configuration not stated), for which the inhibition is -5.82%.

Consider `O=C1c2cccc3cccc(c23)C(=O)N1c1ccccn1`, for which the inhibition was -4.1%.

Regarding `COc1cccc(N2C(=O)CC(c3c[nH]c4ccccc34)C2=O)c1` (configuration not stated), the inhibition was -22.5%.

Turning to `CCN(Cc1cnn(C)c1)Cc1nc(C(c2ccccc2)c2ccccc2)no1`, the inhibition was 1.94%.

Turning to `CN(C)CCCN1c2ccccc2Sc2ccccc21`, the inhibition was 7.51%.

As for `CC(C)CC1c2[nH]c3ccccc3c2CCN1C(=O)CCC(=O)N(C)C` (configuration not stated), the inhibition was -3.31%.

For the molecule `CCOC(=O)c1ccc(N2C(=O)C(CC(N)=O)N(CCc3ccc(OC)c(OC)c3)C2=S)cc1` (configuration not stated), the inhibition was 3.53%.

With `CC1(C)CC(=O)C(C(=O)CCCCC(=O)C2C(=O)CC(C)(C)CC2=O)C(=O)C1`, the inhibition was -11.5%.

Regarding `COc1ccc(CCNc2ncnc3c2[nH]c2cc(OC)c(OC)cc23)cc1OC`, the inhibition is 68.2% (active).

In the case of `COc1c2ccoc2nc2c(OC)cccc12`, the inhibition is 10.6%.

Take `Cc1ccc2c(c1)C(O)(C1COC(C)(C)CC1=O)C(=O)N2C` (configuration not stated): the inhibition was -1%.

For `Cc1ccc2nc(NC3=NC(CC(=O)O)C(=O)N3)nc(C)c2c1` (configuration not stated), the inhibition is 7.8%.

As for `NCCOc1ccccc1OCCN`, the inhibition was 2.09%.

Turning to `CC(=O)N(CCC(Cc1ccccc1)c1ccco1)Cc1ccco1` (configuration not stated), the inhibition was -17.2%.

In the case of `O=C(OCC1OC2OC3(CCCCC3)OC2C2OC3(CCCCC3)OC12)c1ccccc1` (configuration not stated), the inhibition was -6.56%.

On to `OCCN1CCN(CCCN2c3ccccc3Sc3ccc(Cl)cc32)CC1`, for which the inhibition was 73.4% (active).

Take `Cc1ccc2c(c1)c1c3n2CCCN(Cc2ccccc2)C3CCC1` (configuration not stated): the inhibition was 3.99%.

On to `CN(C)C(=O)CCCCCCCCC(=O)N(C)C`, for which the inhibition is -13.3%.

As to `O=C(OCCNC(=O)c1ccc2ccccc2n1)c1ccc(F)cc1`, the inhibition was 3.05%.

Take `COc1ccc(C2C3=C(CC(C)(C)CC3=O)N(C)C3=C2C(=O)CC(C)(C)C3)cc1`: the inhibition is -13.9%.

Take `Cc1nc(N[C@@H](Cc2c[nH]c3ccccc23)C(=O)O)c2oc3ccccc3c2n1`: the inhibition was -19.8%.

In the case of `COc1ccc(C2CC(c3ccc([N+](=O)[O-])cc3)=NN2C(=O)c2ccccc2)cc1OC` (configuration not stated), the inhibition is -4.95%.

For the molecule `COC1(C)CC2C(CC1OC(=O)c1cc([N+](=O)[O-])cc([N+](=O)[O-])c1)C2(C)C` (configuration not stated), the inhibition is 2.54%.

`COc1ccc(CNC(=O)C2CCN(C(=O)[C@@H](CC(C)C)NC(=O)OC(C)(C)C)CC2)cc1`: the inhibition is 2.06%.

On to `CSc1ccc2c(c1)N(CCC1CCCCN1C)c1ccccc1S2` (configuration not stated), for which the inhibition was 61.6% (active).

For `COc1ccccc1N=CC1=C(O)CC(c2ccccc2)CC1=O` (configuration not stated), the inhibition is -25.4%.

Consider `NC(N)=N/N=C/c1cccc(Cl)c1Cl`, for which the inhibition is 18.4%.

Take `CC(C)CCn1c(N2CCc3ccccc3C2)nc2c1c(=O)[nH]c(=O)n2C`: the inhibition is -3.91%.

For the molecule `CN(C)CCCN1c2ccccc2Sc2ccc(C(F)(F)F)cc21`, the inhibition is 29.1%.

For `CCOc1ccc2oc(-c3ccccc3)c(C(=O)O)c2c1`, the inhibition is -1.63%.

In the case of `Cc1cnc(C(=O)N2CCCC(C(=O)c3ccc(Cl)cc3C)C2)cn1` (configuration not stated), the inhibition is 3.18%.

In the case of `CCN(CC)c1ccc(C2=NNC(=O)CC2C)cc1[N+](=O)[O-]` (configuration not stated), the inhibition was -0.17%.

In the case of `COC(=O)c1ccc(OCCCCN2CC(C)OC(C)C2)cc1` (configuration not stated), the inhibition was -1.97%.

`O=C(CNC(=O)OCc1ccccc1)NC1CCCCCC1`: the inhibition was 0.625%.

Turning to `CN(C)c1ccc(C(CN)c2c[nH]c3ccccc23)cc1` (configuration not stated), the inhibition is -2.21%.

For the molecule `CCOC(=O)c1cnc2ccc(C(=O)OC)cc2c1Nc1ccc2c(c1)OCCO2`, the inhibition was 0.862%.

For `CC(C)CC(NC(=O)CNC(=O)C1O[C@@H]2OC(C)(C)O[C@@H]2[C@H]2OC(C)(C)O[C@@H]12)C(=O)O` (some centres not stated), the inhibition was -7%.

With `O=C(NCCCCCc1nc2ccccc2[nH]1)c1ccccc1Cl`, the inhibition is -0.634%.

Consider `C=C(C)COc1ccc(-c2n[nH]c(C)c2-c2ccc(OC)cc2)c(O)c1`, for which the inhibition is 17.8%.

For `CC1(C)CC(NCc2ccccc2)CCO1` (configuration not stated), the inhibition is -6.22%.

As for `CN(Cc1ccccc1)CC(O)COc1ccc(CNCc2cccnc2)cc1` (configuration not stated), the inhibition was 25.5%.

Take `COc1cc2cc(C(=O)O)n(C)c2c(OC)c1OC`: the inhibition is -3.98%.

In the case of `CCOc1ccccc1Oc1coc2cc(OCC(=O)O)ccc2c1=O`, the inhibition is -12.3%.

Turning to `COc1ccc(NC(=S)NCCc2c[nH]c3ccccc23)cc1`, the inhibition was 7.25%.

As to `COc1cc(/C=C/C(=O)N2CCCC2)cc(OC)c1OC`, the inhibition is -3.32%.

As to `CNCCCN1c2ccccc2CCc2ccccc21`, the inhibition was -18.4%.

`Clc1ccc(CCNc2ncnc3nc[nH]c23)cc1`: the inhibition is 1.95%.

On to `C#CCN1C(=O)C(O)(c2c(C)[nH]c3ccccc23)c2ccccc21` (configuration not stated), for which the inhibition was -11.1%.

For `O=c1c(-c2ccc3c(c2)OCCO3)coc2cc(OC3OC(CO)C(O)C(O)C3O)ccc12` (configuration not stated), the inhibition is 2.13%.

Turning to `C[C@]12CC[C@@H]3c4ccc(O)cc4CC[C@H]3[C@@H]1C[C@@H](O)[C@@H]2O[C@@H]1O[C@H](C(=O)O)[C@@H](O)[C@H](O)[C@H]1O`, the inhibition is 5.26%.

As to `OC(CCCN1CCCCC1)(c1ccccc1)c1ccccc1`, the inhibition was 10.1%.

For the molecule `CC(=O)SC1CC2=CC(=O)CCC2(C)C2CCC3(C)C(CCC34CCC(=O)O4)C12` (configuration not stated), the inhibition was -15.3%.

For `CC(=O)C1=C(Nc2ccc(C)cc2)CC(C)(O)C(C(C)=O)C1c1ccco1` (configuration not stated), the inhibition is -76.2%.

In the case of `Cc1nc(-c2coc3c(CN(C)C)c(O)ccc3c2=O)cs1`, the inhibition was 5.53%.

As to `Cc1cccc(Nc2ccccc2C(=O)O)c1C`, the inhibition is -13.3%.

Turning to `N/C(=N\OC(=O)/C=C/c1ccccc1)c1ccc(Br)cc1`, the inhibition was -5.01%.

Turning to `CC(=O)C1=C(NC(=O)c2ccc(C(F)(F)F)cc2)C[C@@H]2[C@H]1C2(C)C`, the inhibition was 4.2%.

In the case of `Clc1ccc(OCCCN2CCCCC2)c(Br)c1`, the inhibition was 5.3%.

In the case of `Cn1c(=O)[nH]c(=O)c2c1ncn2CCN1CCOCC1`, the inhibition was -9.6%.

In the case of `COc1ccccc1OS(=O)(=O)c1ccc(NC(C)=O)cc1`, the inhibition is 3.22%.

On to `CCC(=O)Oc1ccc(C(=O)Nc2ccc([N+](=O)[O-])cc2)cc1`, for which the inhibition is 3.79%.

`Cc1ccc2c(c1)C(O)(CC(=O)/C=C/C=C/c1ccccc1)C(=O)N2` (configuration not stated): the inhibition is -10.7%.

In the case of `COc1cc(CC(=O)NCCc2ccc(S(N)(=O)=O)cc2)cc(OC)c1OC`, the inhibition was -2.62%.

`CCOc1ccc(C(=O)Nc2ccc(N3CCN(C(C)=O)CC3)cc2)cc1[N+](=O)[O-]`: the inhibition was -3.31%.

Regarding `NC(=O)[C@@H]1[C@@H]2C(=O)N(c3ccc(F)cc3)C(=O)[C@@H]2[C@H]2C=Cc3ccccc3N21`, the inhibition was -124%.

Take `CN(C)CCCN1c2ccccc2Sc2ccc(Cl)cc21`: the inhibition is 68.5% (active).

Consider `O=C(CS(=O)(=O)Cc1ccccc1)NCc1ccc2c(c1)OCO2`, for which the inhibition was 1.08%.

Regarding `CN1CCN(CCCN2c3ccccc3Sc3ccc(C(F)(F)F)cc32)CC1`, the inhibition is 67.4% (active).

As for `Nc1ncnc2c1ncn2C1OC(CO)C(O)C1O` (configuration not stated), the inhibition is -0.087%.

Turning to `CCOc1cc2oc(=O)c3c(c2cc1Cl)CCC3`, the inhibition is -1.74%.

As for `CN1C(=O)NC(c2ccc(O)cc2)C2=C1CN(c1cccc3ccccc13)C2=O` (configuration not stated), the inhibition is -2.34%.

With `COc1ccc(/C=C(/C#N)c2cccnc2)cc1OC`, the inhibition is -8.25%.

`Cc1oc2cc(O)cc(O)c2c(=O)c1-c1ccc2c(c1)OCCCO2`: the inhibition was 3.6%.

`CC(=O)c1cccc2c(O)c(C3=Nc4ccccc4C3=O)[nH]c12`: the inhibition is -6.23%.

For the molecule `O=C(/C=C/c1c[nH]c2ccccc12)c1cccc2ccccc12`, the inhibition is -25.7%.

Take `COc1cccc2c(O)cc(=O)n(C)c12`: the inhibition is 6.83%.

Consider `COc1ccc(C(=O)C2CCCCC2=O)cc1` (configuration not stated), for which the inhibition is -11.5%.

With `Cn1c2ccccc2c2cc(/C=C(\NC(=O)c3ccccc3)C(=O)O)ccc21`, the inhibition was -10.8%.

On to `COc1ccc2[nH]c(=O)c3c(c2c1)OC(C)(C)C=C3`, for which the inhibition is -5.72%.

Turning to `COc1ccc(C2NC(=O)c3ccccc3O2)c(OC)c1OC` (configuration not stated), the inhibition is -1.29%.

`CCN(CC)c1ccc([C@H]2[C@@H]3CCCC[C@]3(O)CCN2CC(=O)NCc2ccco2)cc1`: the inhibition was -20.6%.

Regarding `CC(C)Oc1ccc(C(CC(=O)O)c2ccc(F)cc2)cc1` (configuration not stated), the inhibition was -7.3%.

`COc1ccc2c(c1)[N+](C)(C)C(C)(C)C=C2C`: the inhibition is 2.05%.

With `O=C(CN1C(=O)C2CCc3[nH]c4ccccc4c3C2C1=O)N1CCCC1` (configuration not stated), the inhibition is -14.6%.

For the molecule `Cc1ccc(C2CC(=O)C(C=NCCN3CCN(C(=S)Nc4ccccc4)CC3)=C(O)C2)cc1` (configuration not stated), the inhibition was 4.06%.

Take `O=c1oc2c(CN3CCN(CCO)CC3)c(O)ccc2cc1-c1ccccn1`: the inhibition is -38.1%.

In the case of `CCOC(=O)c1c(O)c2c([nH]c1=O)CCCC2`, the inhibition was 2.81%.

With `Cn1c2ccc(CC(=O)O)cc2c2cc(CC(=O)O)ccc21`, the inhibition is -173%.

As for `COc1ccc(Br)cc1C(=O)Nc1ccc(C(=O)O)cc1`, the inhibition is -5.54%.

On to `COc1cc2[nH]c3c(=O)n(CCN4CCOCC4)cnc3c2cc1OC`, for which the inhibition was 1.23%.
